Experimental data as given in PubChem BioAssay AID1159580 (chemical genetic matrix, 2015).
Out of some 5,500 compounds screened, about 2,000 (36%) were called active. Roughly 18% stayed inconclusive and do not appear here. No stated cut-off is given here; in the data, active means normalized growth mostly below about 0.91 (no sharp cut-off); inconclusive means no clear call, values can overlap the other calls; inactive means mostly above about 0.92. The list shows a part of the results.

Assay: chemical genetic growth profiling, strain panel (AID 1159580);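 further: tested at 20 µM; growth read once vehicle control cultures reached saturation at 30 °C; 1 = growth at the plate median or of vehicle wells; lower values mean less growth of the strain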
Conditions: growth OD

Measured: normalized growth

O=C(O)c1cc(O)c(O)c(O)c1
inactive: S. cerevisiae deletion strains, locus YJR066W, strain TOR1, hits give low values 0.929 | S. cerevisiae deletion strains, locus YKL009W, strain mrt4, hits give low values 1.03 | S. cerevisiae deletion strains, locus YKL068W, hits give low values 1 | S. cerevisiae deletion strains, locus YKL085W, strain MDH1 (second series), hits give low values 1.03 | S. cerevisiae deletion strains, locus YKL085W, strain MDH1, hits give low values 1.03 | S. cerevisiae deletion strains, locus YKL160W, strain elf1, hits give low values 1.05 | S. cerevisiae deletion strains, locus YKR001C, strain vps1, hits give low values 1.07 | S. cerevisiae deletion strains, locus YKR026C, strain gcn3, hits give low values 1.02 | S. cerevisiae deletion strains, locus YKR091W, strain srl3, hits give low values 1.01 | S. cerevisiae deletion strains, locus YLL001W, strain dnm1, hits give low values 0.997 | S. cerevisiae deletion strains, locus YLL026W, hits give low values 1 | S. cerevisiae deletion strains, locus YLL041C, strain sdh2, hits give low values 1.04 | S. cerevisiae deletion strains, locus YLR027C, strain aat2, hits give low values 1.04 | S. cerevisiae deletion strains, locus YLR058C, strain SHM2, hits give low values 1.06 | S. cerevisiae deletion strains, locus YLR102C, strain apc9, hits give low values 1.02 | S. cerevisiae deletion strains, locus YLR113W, strain HOG1, hits give low values 0.985 | S. cerevisiae deletion strains, locus YLR221C, strain rsa3, hits give low values 0.981 | S. cerevisiae deletion strains, locus YLR258W, strain gsy2, hits give low values 1.05 | S. cerevisiae deletion strains, locus YLR262C, strain YPT6 (second series), hits give low values 1.03 | S. cerevisiae deletion strains, locus YLR262C, strain YPT6, hits give low values 1.26 | S. cerevisiae deletion strains, locus YLR268W, strain sec22, hits give low values 1.04 | S. cerevisiae deletion strains, locus YLR320W, strain mms22, hits give low values 1.02 | S. cerevisiae deletion strains, locus YLR330W, strain CHS5, hits give low values 1.03 | S. cerevisiae deletion strains, locus YLR342W, strain FKS1 (second series), hits give low values 1.05 | S. cerevisiae deletion strains, locus YLR342W, strain FKS1, hits give low values 1.03 | S. cerevisiae deletion strains, locus YLR357W, strain rsc2, hits give low values 1.06 | S. cerevisiae deletion strains, locus YLR370C, strain arc18, hits give low values 1.02 | S. cerevisiae deletion strains, locus YLR371W, strain rom2, hits give low values 1.05 | S. cerevisiae deletion strains, locus YLR384C, strain iki3, hits give low values 1.02 | S. cerevisiae deletion strains, locus YLR418C, strain cdc73, hits give low values 1.11 | S. cerevisiae deletion strains, locus YML016C, strain PPZ1, hits give low values 1.03 | S. cerevisiae deletion strains, locus YML032C, strain rad52, hits give low values 1.03 | S. cerevisiae deletion strains, locus YML120C, strain ndi1, hits give low values 1.01 | S. cerevisiae deletion strains, locus YML124C, strain tub3, hits give low values 1.02 | S. cerevisiae deletion strains, locus YMR058W, strain fet3, hits give low values 1.01 | S. cerevisiae deletion strains, locus YMR078C, strain ctf18, hits give low values 1.03 | S. cerevisiae deletion strains, locus YMR125W, strain sto1, hits give low values 1.03 | S. cerevisiae deletion strains, locus YMR129W, hits give low values 1.03 | S. cerevisiae deletion strains, locus YMR205C, strain PFK2, hits give low values 1.06 | S. cerevisiae deletion strains, locus YMR223W, strain ubp8, hits give low values 1.02 | S. cerevisiae deletion strains, locus YMR231W, strain pep5, hits give low values 1.01 | S. cerevisiae deletion strains, locus YMR307W, strain GAS1, hits give low values 1.24 | S. cerevisiae deletion strains, locus YNL067W, strain RPL9B, hits give low values 1.02 | S. cerevisiae deletion strains, locus YNL071W, strain lat1, hits give low values 1.06 | S. cerevisiae deletion strains, locus YNL183C, strain NPR1, hits give low values 0.933 | S. cerevisiae deletion strains, locus YNL209W, strain ssb2, hits give low values 1.01 | S. cerevisiae deletion strains, locus YNL233W, strain BNI4, hits give low values 1.08 | S. cerevisiae deletion strains, locus YNL248C, strain rpa49, hits give low values 1.08 | S. cerevisiae deletion strains, locus YNL250W, strain rad50, hits give low values 1.05 | S. cerevisiae deletion strains, locus YNL271C, strain bni1, hits give low values 1.01 | S. cerevisiae deletion strains, locus YNL298W, strain CLA4, hits give low values 1.01 | S. cerevisiae deletion strains, locus YNL307C, strain MCK1, hits give low values 1.03 | S. cerevisiae deletion strains, locus YNL322C, strain KRE1 (second series), hits give low values 1.03 | S. cerevisiae deletion strains, locus YNR049C, strain mso1, hits give low values 1.01 | S. cerevisiae deletion strains, locus YNR052C, strain pop2, hits give low values 1.01 | S. cerevisiae deletion strains, locus YOL006C, strain TOP1, hits give low values 1.36 | S. cerevisiae deletion strains, locus YOL012C, strain htz1 0.913 | S. cerevisiae deletion strains, locus YOL147C, strain pex11, hits give low values 1.02 | S. cerevisiae deletion strains, locus YOR001W, strain rrp6, hits give low values 0.981 | S. cerevisiae deletion strains, locus YOR061W, strain CKA2, hits give low values 1.04 | S. cerevisiae deletion strains, locus YOR069W, strain VPS5, hits give low values 1.03 | S. cerevisiae deletion strains, locus YOR070C, strain gyp1, hits give low values 1.02 | S. cerevisiae deletion strains, locus YOR080W, strain dia2, hits give low values 1.01 | S. cerevisiae deletion strains, locus YOR083W, strain WHI5, hits give low values 0.995 | S. cerevisiae deletion strains, locus YOR106W, strain vam3, hits give low values 1.05 | S. cerevisiae deletion strains, locus YOR136W, strain idh2, hits give low values 1.02 | S. cerevisiae deletion strains, locus YOR144C, strain elg1, hits give low values 1.01 | S. cerevisiae deletion strains, locus YOR184W, strain ser1, hits give low values 1.05 | S. cerevisiae deletion strains, locus YOR231W, strain MKK1, hits give low values 0.971 | S. cerevisiae deletion strains, locus YOR265W, strain rbl2, hits give low values 1 | S. cerevisiae deletion strains, locus YOR270C, strain vph1, hits give low values 1.17 | S. cerevisiae deletion strains, locus YOR290C, strain snf2, hits give low values 1.05 | S. cerevisiae deletion strains, locus YOR316C, strain cot1, hits give low values 1.02 | S. cerevisiae deletion strains, locus YPL051W, strain arl3, hits give low values 1.04 | S. cerevisiae deletion strains, locus YPL055C, strain LGE1, hits give low values 1.1 | S. cerevisiae deletion strains, locus YPL078C, strain atp4, hits give low values 1.05 | S. cerevisiae deletion strains, locus YPL106C, strain sse1, hits give low values 1.06 | S. cerevisiae deletion strains, locus YPL240C, strain hsp82, hits give low values 1.01 | S. cerevisiae deletion strains, locus YPL256C, strain CLN2, hits give low values 0.968 | S. cerevisiae deletion strains, locus YPR119W, strain clb2, hits give low values 1.05 | S. cerevisiae deletion strains, locus YPR141C, strain kar3, hits give low values 1.02 | S. cerevisiae deletion strains, locus YPR163C, strain tif3, hits give low values 1.03 | S. cerevisiae deletion strains, locus YPR167C, strain met16, hits give low values 1.05 | S. cerevisiae deletion strains, strain wtn01, hits give low values 1.03 | S. cerevisiae strains, strain wild type, hits give low values 1.07
active: S. cerevisiae deletion strains, locus YLR039C, strain RIC1, hits give low values 1.34 [resistant]
